# Most compounds without a hit are left out; they make up all but 1.1% or so of the library.
# PGK inhibitor: blocks T. brucei phosphoglycerate kinase. P07378. PGK/GAPDH coupled, Kinase-Glo luminescence, 60 min. 380,000 compounds, 0.043% hits. AID 602233. Potency, µM (highest dose often 57.5 µM), usual class: inhibitors; also: nearly all actives have a fitted effect of over 60% in size
#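 Luminescent ATP detection (Kinase-Glo Plus) follows a 60-minute room-temperature incubation, with wells lacking PGK as controls. Buffer: 100 mM TEA (pH 7.6), 5 mM MgCl2, 0.01% Tween-20. Coupling enzyme GAPDH (100 nM final) supplies unstable 1,3-BPG in-well.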
# Pin1 inh: human Pin1 inhibition | Q13526 | Pin1 FP peptide displacement, HiFluor488, 10 min | Potency, µM (highest dose often 115 µM), usual class: inhibitors | 390,000 compounds, 0.009% hits; active = well fitted inhibition curve with a large enough effect in the polarisation, with a control signal flat, not every such curve was filed as active; inconclusive = small, poorly fitted or top-dose-only effect, or effect the other way, or a change in a side signal; inactive = no such curve, though single readings can be large or run the other way; the % refers to the polarisation
# Target sequence (Q13526 whole entry, looked up): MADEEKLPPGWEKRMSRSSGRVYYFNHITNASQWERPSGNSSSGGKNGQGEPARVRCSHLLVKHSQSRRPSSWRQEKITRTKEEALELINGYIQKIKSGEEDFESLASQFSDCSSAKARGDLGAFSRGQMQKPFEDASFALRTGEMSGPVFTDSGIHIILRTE
# Tb PFK inh: T. brucei PFK enzyme inhibition; O15648; T. brucei PFK, ADP-Glo luminescence; Potency, µM (highest dose often 57.5 µM), usual class: inhibitors; 330,000 compounds, 0.17% hits; AID 485367; also: nearly all actives have a fitted effect of over 60% in size
#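 ADP-Glo luminescence quantified ADP after 45 min at room temperature, with 1.25 nM T. brucei PFK, 0.1 mM ATP and 0.5 mM fructose-6-phosphate in pH 8.0 TEA buffer. qHTS titrations up to 57 µM; curves classified by quality.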
# GLS inh: blocks human kidney-isoform glutaminase activity | O94925 | GLS enzymatic activity, qHTS titration | Potency, µM (doses to about 45.5 µM), hits mostly inhibitors | 410,000 compounds, 0.21% hits | AID 624170
#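 Coupled fluorescence readout: glutamate oxidase/HRP/Amplex Red detect glutamate formed by hKGA from L-glutamine (1 mM solution added). Buffer 45 mM KH2PO4 pH 8.2, 0.02% Tween-20; reads at t0 and 30 min RT.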
# VDR inh: blocks the human vitamin D receptor; VDR-SRC2-3 peptide fluorescence polarization, 2 h; Potency, µM, hits mostly inhibitors; 400,000 compounds, 0.93% hits
# Target sequence (P11473 whole entry, looked up): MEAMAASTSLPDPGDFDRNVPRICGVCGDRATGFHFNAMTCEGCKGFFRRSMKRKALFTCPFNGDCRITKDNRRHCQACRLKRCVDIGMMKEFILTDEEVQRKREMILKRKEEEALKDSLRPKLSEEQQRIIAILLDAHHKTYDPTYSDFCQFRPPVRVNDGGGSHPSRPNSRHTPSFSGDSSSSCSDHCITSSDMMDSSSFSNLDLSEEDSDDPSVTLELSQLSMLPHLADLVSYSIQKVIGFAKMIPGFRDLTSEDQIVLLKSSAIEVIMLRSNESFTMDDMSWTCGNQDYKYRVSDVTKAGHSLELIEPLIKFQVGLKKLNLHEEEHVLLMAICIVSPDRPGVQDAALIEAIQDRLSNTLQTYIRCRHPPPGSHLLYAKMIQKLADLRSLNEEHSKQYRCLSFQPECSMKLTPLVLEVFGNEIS
#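 Fluorescence polarization assay measuring small-molecule disruption of VDR binding to the coregulator peptide SRC2-3. Compounds were pin-transferred (23 nl) into the reagent mix and incubated 2 h at room temperature before reading.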
# Hits are given with their value; i = inactive; ? = inconclusive; nt = not tested or not shown. Unless noted, calls follow the shape of the dose curve; as a rule, active = well fitted curve in the direction sought with a large enough effect; inconclusive = small, poorly fitted or top-dose-only effect, or another doubt; inactive = no such curve, though single readings can be large; an effect the other way counts as inactive or inconclusive.
SMILES,PGK inhibitor,Pin1 inh,Tb PFK inh,GLS inh,VDR inh
O=C(NC(Cc1ccccc1)C(=O)O)/C(=C/c1ccccc1)NC(=O)c1ccco1 (stereo unspecified),i,i,i,?,i
S=C(Nc1ccccc1Cl)Nc1ccc(Cl)cc1Cl,i,i,i,i,i
OC(C#Cc1ccccn1)c1cccs1 (stereo unspecified),i,?,i,i,50µM
CC(CCc1ccccc1)NC(=O)CN1CCN(c2ccc(O)cc2)CC1 (stereo unspecified),i,i,i,10µM,i
O=C1NC(=S)S/C1=C\c1ccc(SCc2ccccc2)o1,?,?,i,?,?
COc1cccc(/C=C2/CCC(CN(C)C)C2=O)c1 (stereo unspecified),i,i,nt,i,40µM
OC[C@@H]1CN(Cc2cccc3ccccc23)C[C@H](n2cnc3c(NCc4ccco4)ncnc32)O1,nt,nt,nt,i,nt
COc1ccc(-c2coc3cc(O)ccc3c2=O)c(O)c1O,nt,nt,nt,nt,50.1µM
C=CCOC(=O)[C@H](O)[C@@H](O)C(=O)OCC=C,nt,nt,nt,nt,i
COc1ccc(-c2nc3c(c(SCC(=O)N4CCCCC4)n2)Cc2cc(Cl)ccc2O3)cc1,i,i,nt,i,89.1µM
CCN(CC)CCSC(=O)C(c1ccccc1)c1ccccc1,nt,nt,nt,i,25µM
CCc1ccc(NC(=O)c2cnn(-c3c(C)cccc3C)c2C2CCNCC2)cc1,i,i,nt,i,i
COc1cccc(C2CC(=O)N3CN(c4cccc(Cl)c4C)CSC3=C2C#N)c1OC (stereo unspecified),i,i,i,i,22µM
Cc1ccc(OCc2ccoc2C(=O)O)cc1C,?,i,i,17.8µM,i
Cc1ccc(-n2nc3c(N4CCC(C(=O)NC5CCC(C)CC5)CC4)nnc(C)c3c2C)cc1 (stereo unspecified),i,i,nt,i,i
Cc1ccc(OCc2cc(=O)n3cc(C)sc3n2)c(NC(=O)c2ccco2)c1,i,i,nt,i,i
CCCCn1c(NS(=O)(=O)c2ccccc2)c(S(=O)(=O)c2ccc(C)cc2)c2nc3ccccc3nc21,i,i,i,i,50.1µM
CC(CN1CCN(CC(C)C(=O)c2ccccc2)CC1)C(=O)c1ccccc1 (stereo unspecified),i,i,nt,i,i
Nc1ncnc2c1ncn2COC(CO)CO,nt,i,nt,nt,i
COC(=O)c1c(-c2ccc(C)cc2)csc1NC(=O)c1c(-c2ccccc2)noc1C,nt,nt,i,nt,nt
Cc1c2c(c(O)c3c(O)cccc13)C(=O)O[C@H]2C1C(N(C)C)C(O)=C(C(N)=O)C(=O)[C@H]1O (stereo partly specified),nt,nt,nt,nt,15.8µM
N#CC1=C2SCN(c3ccccc3)CN2C(=O)CC1c1c(Cl)cccc1Cl (stereo unspecified),i,i,i,i,22µM
CCOC(=O)c1sc(N2C(=O)C(O)=C(C(=O)c3ccco3)C2c2cccc([N+](=O)[O-])c2)nc1C (stereo unspecified),i,i,i,?,71µM
CCOc1cc(/C=N/Nc2nc(-c3cccs3)c(NC(C)=O)s2)ccc1O,i,i,i,?,35µM
COc1ccc(OC)c(CNC(=O)C2CCN(S(=O)(=O)c3ccc4[nH]c(=O)oc4c3)CC2)c1,i,i,nt,i,i
SMILES,PGK inhibitor,Pin1 inh,Tb PFK inh,GLS inh,VDR inh
c1ccc(CCNc2ccccc2)cc1,nt,nt,i,nt,nt
Cc1ccc(/C=C/C(=O)c2ccccc(=O)c2O)cc1C,i,i,i,i,45µM
COc1ccc(C2(C)C(C#N)C(=O)NC(=O)C2C#N)cc1 (stereo unspecified),i,i,nt,i,i
[O-]/[N+](=C\c1ccccc1)c1ccccc1,i,i,i,i,i
CCOc1cc(/C=N/N=C/c2ccc(O)c(OCC)c2)ccc1O,i,i,i,i,i
CC(C)(C)N1CSC(=S)N(Cc2ccccc2)C1,i,i,i,?,?
O=C(/C=C/c1ccncc1)c1ccc(NC(=O)c2ccccc2F)cc1,i,i,?,i,32µM
Cc1ccc(Cc2ccccc2C(=O)O)cc1,i,i,nt,i,i
COc1cc(/C=C2/C(=N)N3N=C(C(C)C)SC3=NC2=O)ccc1OS(=O)(=O)c1ccccc1,i,i,i,i,56µM
C=CC(=O)N1C/C(=C/c2ccc(F)cc2)C(=O)/C(=C\c2ccc(F)cc2)C1,10µM,?,nt,10µM,10µM
COc1ccc(NC(=O)C2(C)CCN2Cc2ccc(C(C)C)cc2)cc1OC (stereo unspecified),nt,nt,nt,i,nt
Cc1ccc(C2CC(=O)N3CN(c4ccc(Br)cc4)CSC3=C2C#N)o1 (stereo unspecified),i,i,i,i,45µM
O=C(c1cnccn1)N1CCC2(CC1)CCN(c1ccccc1)CC2,nt,nt,nt,nt,i
O=C1NC2CCCCC2C(=O)N1OS(=O)(=O)c1ccccc1 (stereo unspecified),i,?,nt,i,16µM
c1ccc(CNc2nc(-c3ccc4c(c3)OCO4)nc3ccccc23)cc1,nt,nt,nt,nt,44.7µM
Cc1ccn2c(NC(=O)c3cccs3)c(-c3ccccc3)nc2c1,i,i,i,i,i
Cc1c(C)c2ccc(OCC(=O)NC(Cc3c[nH]c4ccc(O)cc34)C(=O)O)c(C)c2oc1=O (stereo unspecified),i,i,i,11.2µM,i
O=S(=O)(Nc1ccc(O)c2ccccc12)c1cccs1,i,i,i,11µM,?
CC(=O)C1=C(c2ccccc2)NC(=S)NC1c1cc(Cl)c(OC(C)C)c(Cl)c1 (stereo unspecified),i,i,i,i,i
N#CC1=C(N)NC(=S)C(C(N)=O)C1c1ccc(Cl)cc1Cl (stereo unspecified),i,i,i,?,22.4µM
Cc1cc(O)c2c(c1O)C(=O)C(O)=C(O)C2=O,nt,nt,nt,nt,8.91µM
Cc1ccc(C(=O)CCS(=O)(=O)c2ccc(F)cc2)cc1,i,i,i,i,25.1µM
CCOC(=O)c1c(C)cc(O)c(C)c1O,nt,nt,nt,nt,i
CCCc1[nH][nH]c(=O)c1C(c1ccc(Br)cc1)C(C#N)C#N (stereo unspecified),nt,i,i,i,79.4µM
CCCCn1c(NC(=O)c2ccco2)c(S(=O)(=O)c2ccc(C)cc2)c2nc3ccccc3nc21,i,?,i,i,?
COC1=C(OC)C(=O)C(Sc2ccc3ccccc3c2)=CC1=O,i,i,nt,10µM,8.9µM
O=C(CSc1cn[nH]n1)Nc1cccc(C(=O)O)c1,i,i,i,i,45µM
CCOC(=O)/C(C#N)=C/c1c(Oc2cc(C)cc(C)c2)nc2ccccn2c1=O,i,i,i,i,i
O=c1[nH]c(-c2ccccn2)nc2sc(-c3ccccc3)cc12,i,i,i,?,79µM

# High-throughput results (PubChem BioAssay)
